Source: PubChem
In the library only some 2.9% were active in any assay of this set; here they are far more common.
LDHA block: qHTS assay for inhibitors of human lactate dehydrogenase | L-lactate dehydrogenase A chain (Homo sapiens), P00338 | purified LDHA, NADH/diaphorase-resazurin fluorescence; stronger effect = lower value | activity change, % (values are at about 110 or 230 µM) | 480,000 tested, 0.15% active | AID 1347041, 2019; in the data active means activity change below about -30%; inconclusive means mostly about -25% to -30%;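 further: plate controls were DMSO wells for no effect and wells without enzyme for full effect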
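Human LDH5 at 2 nM final in Tris HCl pH 7.4 with 0.06 mM NADH and 0.2 mM pyruvate, reacted 5 minutes at room temperature. Remaining NADH coupled via diaphorase/resazurin; resorufin fluorescence read at 0 and 20 minutes, normalized to enzyme-free and DMSO wells.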
p53 reactivator: qHTS assay for re-activators of p53 using a Luc reporter | H1299 p53-A138V BP100-luciferase reporter, luminescence, 24 h | Potency, µM (top dose mostly 92.2 µM), inactives show at the top dose activity change, positive = activation, actives largely listed as activators | 320,000 tested, 0.063% active | AID 504706, 2011; further: potency means the concentration at half of the fitted maximal effect; % of control where 0% means no effect; nearly all actives have a fitted effect of over 45% in size
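p53-null H1299 cells stably carrying temperature-sensitive p53-A138V and a BP100-luciferase reporter were pinned with compounds (4-point, 1:5 series) and held 24 hrs at 37 deg C. Luminescence was read 10 min after detection reagent.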
ClpP mod: qHTS Assay for Activators of ClpP; purified B. subtilis ClpP, FRET peptide cleavage, 20 min; Potency, µM (titrated, usually from 57.5 µM), for the others: at the highest dose activity change, negative = active; 340,000 tested, 1.9% active; AID 651965, 2013; active means well fitted falling curve with a large enough effect; inconclusive means small, poorly fitted or top-dose-only effect; inactive means no such curve, though single readings can be large or run the other way; further: potency means the concentration at half of the fitted maximal effect; the source files actives as falling curves though it sought activators and does not explain the sign; nearly all actives have a fitted effect of over 65% in size
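Buffer: 100 mM Tris/HCl pH8, 100 mM KCl, 0.05% low protease BSA, 2.5% glycerol, 0.01% Tween-20. ClpP 10 microg/mL final; 20 min RT; delta FRET normalized to ADEP and DMSO controls.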
GLP-1R inv ag: qHTS of GLP-1 Receptor Inverse Agonists (Inhibition Mode); 410,000 tested, 1.6% active; AID 624417, 2012; HEK293 GLP-1R CRE-luciferase, luminescence, 24 h; GLP-1R form is constitutively active; Potency, µM (titrated, usually from 38.3 µM), for the others: at the top dose activity change, negative = inhibition, actives largely listed as inhibitors; Glucagon-like peptide 1 receptor (Homo sapiens), P43220; further: potency means the concentration at half of the fitted maximal effect; on the % scale 0 is the no-effect control and ±100 the full control effect; nearly all actives have a fitted effect of over 55% in size
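qHTS in 1536-well format: reporter HEK293 cells expressing constitutive GLP-1R activity in DMEM + 10% Nu serum, 24 hr with compounds at 37 deg C, luminescence read after 12 min with detection reagent.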
GLP-1R agonist: qHTS of GLP-1 Receptor Agonists. Glucagon-like peptide 1 receptor (Homo sapiens), P43220. HEK293 GLP-1R CRE-luciferase, luminescence, 4-6 h; cells express a hypersensitive GLP-1R form. Potency, µM (top dose mostly 45.6 µM), without a hit: top-dose activation, usual class: activators. AID 624172, 2012. 380,000 tested, 0.007% active; further: potency means the concentration at half of the fitted maximal effect; % of control where 0% means no effect
GLP1R cytotox: qHTS of GLP-1 Receptor Inverse Agonists: Cytotox Screen; HEK293 cAMP-luciferase reporter cells, luminescence, 24 h; Potency, µM (series often up to 38.3 µM), inactives show at the highest dose activity change, negative = inhibition, hits mostly inhibitors; 410,000 tested, 0.13% active; AID 624418, 2012;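 further: loss of luciferase light is scored as toxicity; potency means the concentration at half of the fitted maximal effect; on the % scale 0 is the no-effect control and ±100 the full control effect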
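To flag toxic compounds, the library was rerun on cells for 24 hr at 37 deg C and 5% CO2. Viability-linked luminescence was captured 12 min after adding luciferase detection reagent.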
* marks the source's active call; other numbers are inactive results; ? = inconclusive; / = no result shown; [ ] = another dose, or the depositor's remark. Unless noted, the call rests on the fitted dose curve; in most records, active means well fitted curve in the direction sought with a large enough effect; inconclusive means small, poorly fitted or top-dose-only effect, or another doubt; inactive means no such curve, though single readings can be large; an effect the other way counts as inactive or inconclusive.

SMILES	LDHA block	p53 reactivator	ClpP mod	GLP-1R inv ag	GLP-1R agonist	GLP1R cytotox
COC(=O)c1c(NC(=O)c2cccs2)sc2c1CCC(C)C2 (centres undefined)	-8	?	?	24%	8%	2%
O=C1[C@H]2[C@@H](c3ccc(C(F)(F)F)cc3)N[C@]3(CCCN(Cc4ccccc4)C3=O)[C@H]2C(=O)N1Cc1ccccc1	-3	/	-2%	11µM*	-6%	0%
Cc1cccc(NS(=O)(=O)c2ccc3[nH]c4c(c3c2)CCCCCC4)c1	-10	/	-28%	8.9µM*	/	?
Cc1nc2sc(C)c(C)c2c(=O)[nH]1	-3	-4%	-1%	23%	-4%	-9%
CCN(CC)CCNC(=O)Cn1c(-c2ccccn2)nc2ccccc21	-5	8%	14µM*	4%	-3%	2%
Cc1cccc(-c2nnc(SCCOc3ccc4c(C)cc(=O)oc4c3)o2)c1	-5	-6%	10µM*	-14%	2%	0%
Cc1ccc2c(c1)-c1c(cnn1CC(=O)O)CO2	-4	12%	-2%	3%	-14%	-6%
CCOc1ccc2[nH]c(C)c(CN3CCCCC3)c(=O)c2c1	-1	-13%	294%	14%	4%	86%
CC1=C(C#N)C(c2cccnc2)C2=C(CC(c3ccc(Cl)cc3)CC2=O)N1 (centres undefined)	0	-4%	28µM*	1%	4%	-25%
c1ccc(-c2sc3ccccc3c2-c2ccc(OCCN3CCOCC3)cc2)cc1	-8	-3%	32µM*	?	16%	1%
O=C(CN1c2ccccc2Sc2ccccc21)N/N=C/c1ccc([N+](=O)[O-])cc1	-2	9%	-2%	13µM*	5%	-7%
O=C(CSc1nc2[nH]c(=O)cc(O)c2s1)Nc1nccs1	5	4%	32µM*	-4%	5%	-11%
O=C(Nc1cc(Cl)cc(Cl)c1)C(c1ccccc1)N1CCCCC1 (centres undefined)	-4	13%	-4%	2.2µM*	0%	7%
Cc1cc(C(=O)NNc2c(Cl)cccc2Cl)no1	-1	-2%	0%	2.5µM*	1%	-23%
Cc1cc(-c2ccccc2)[nH]c(=O)c1S(=O)(=O)c1ccc(Cl)cc1	-7	1%	?	4%	-9%	14%
Cc1cccc(C(=O)NNC2=C(C(=O)C(F)(F)F)CCC2)c1O	-6	?	1%	2.8µM*	-10%	?
O=c1oc2ccc3ccccc3c2cc1-c1nnc(-c2ccccc2)o1	-3	7%	14µM*	7%	8%	49%
CCOC(=O)Cc1csc(NC(=O)CSc2nnnn2-c2ccc(C)cc2C)n1	-5	-1%	1%	6.3µM*	-2%	-19%
CC(O)(c1ccccc1)C(c1ccccc1)C1CCCCN1 (centres undefined)	-5	-2%	-1%	-14%	-1%	0%
COc1ccc(/C(O)=C2/C(=O)C(=O)N(CCN(C)C)C2c2cccnc2)cc1C (centres undefined)	2	1%	/	-4%	1%	3%
O=C(Nc1ccc2oc(-c3ccccc3)nc2c1)C1CCCO1 (centres undefined)	-8	?	-1%	6%	1%	-1%[1.53 µM]
Cc1cccc(C)c1NC(=O)c1ncoc1-c1ccco1	4	/	/	/	/	/
CC1(c2cnc(Nc3ccccc3)s2)CCC(=O)O1 (centres undefined)	-3	/	2%	-1%	6%	-19%
CN1CCCCc2c1nc1c(c2N)CCCC1	-10	-5%	25µM*	7%	15%	8%
CCOC(=O)N1CCN(C(=O)c2cn(CCOC)c(=O)c3c2c2ccccc2n3C)CC1	-3	-8%	14µM*	2%	-4%	3%
SMILES	LDHA block	p53 reactivator	ClpP mod	GLP-1R inv ag	GLP-1R agonist	GLP1R cytotox
CC(C)CCn1c(=O)c2ccccc2c2ccccc2c1=O	1	-2%	-3%	10µM*	-12%	-14%
COc1cc2c(cc1OC)CN(C(=O)CSc1ccccc1C)CC2	-3	7%	22µM*	2%	-2%	16%
Cn1c2ccccc2c2c(C(=O)NCC3CCCO3)cn(C3CCCC3)c(=O)c21 (centres undefined)	4	2%	-22%	-6%	8%	-6%
COc1cc(C(=O)NC2CCN(Cc3nnnn3Cc3ccc(F)cc3)CC2)cc(OC)c1OC	-8	0%	/	8%	11%	7%
Cc1cccc(NC(=O)C2CCN(S(=O)(=O)c3cccs3)CC2)c1	-4	-1%	-12%	-5%	-13%	-14%
N=C1C(c2nc3ccccc3s2)=C(O)CN1c1ccccc1	-8	-1%	/	-2%	10%	-3%
CC1(C)Nc2ccccc2C(=O)N1NS(=O)(=O)c1ccccc1	-8	-2%	-3%	-3%	-2%	-2%
O=C(NCc1ccco1)c1ccc(COc2cccc3ccccc23)cc1	-4	3%	11µM*	-8%	-3%	-14%
Cc1cc(C)c(C(=O)NC2CC(C)(C)Cc3c2cnn3-c2ccccc2)o1 (centres undefined)	-2	-1%	2%	10µM*	-1%	-3%
CCCN(CCC)S(=O)(=O)c1ccc(N2CCCCS2(=O)=O)cc1	-7	/	-2%	-5%	/	5%
O=C(Nc1ccc(F)cc1)c1cc(S(=O)(=O)Nc2ccc(F)cc2)cs1	-1	-4%	-2%	10µM*	-17%	-30%
Clc1ccc(Cc2ccc(Cl)nn2)c(Cl)c1	-8	?	-1%	0%	0%	-7%
COCCNCc1nc2sc(C)c(-c3ccccc3)c2c(=O)[nH]1	-23	-1%	/	11µM*	9%	?
COC(=O)CNC(c1ccccc1)c1cc(Br)ccc1NC(=O)OCc1ccccc1 (centres undefined)	-7	6%	-2%	4µM*	-3%	5%
CCCCN(CCCNC(=O)CN1N=C(c2ccc(C)cc2)CCC1=O)c1ccccc1	7	/	0%	13µM*	/	-5%
COCC(=O)N/N=C\c1ccc(OC/C=C/c2ccccc2)c(OC)c1	0	-7%	?	?	3%	?
Cc1ccc(-c2nc3ccc(Cl)cn3c2Nc2ccccc2C)s1	0	/	12%	9%	/	0%
N#Cc1c(C#N)c(-c2ccccc2)n(-c2ccccc2)c1N	-3	-24%	28µM*	?	21%	-18%
COc1ccc(NC(=O)CC2C(=O)N(C)C(=S)N2Cc2ccc3c(c2)OCO3)cc1 (centres undefined)	3	-6%	-2%	-14%	-1%	72%
Cc1cccc(NC(=O)N2CCCC2C(=O)NCc2cccs2)c1 (centres undefined)	-11	-1%	18µM*	-2%	0%	-25%
NC(=S)N=Nc1c(O)n(Cc2ccc(F)cc2)c2ccccc12	-2	-15%	2%	?	1%	?
O=C(NCc1ccncc1)c1ccc(Cl)c(S(=O)(=O)N2CCCCC2)c1	3	-3%	/	-16%	0%	0%
